In PubChem BioAssay AID1778 (Sanford-Burnham Center for Chemical Genomics, 2009) one finds inhibition data, which are given here for 93 compounds.

Each structure is given as a SMILES string. Hit rate of the full screen: of about 290,000 compounds, about 260 (0.09%) were called active. For the sample, actives were picked, then their nearest neighbours and some compounds at random. Entries with a potency or affinity are not part of this list. Unmarked numbers belong to inactive results. Cut-off read from the data, not from the text of the source: active = inhibition above about 50%; inactive = the rest.

The inhibition is the relative decrease from the control value, in per cent.

Kappa-type opioid receptor (Homo sapiens), sequence (P41145 whole entry, looked up): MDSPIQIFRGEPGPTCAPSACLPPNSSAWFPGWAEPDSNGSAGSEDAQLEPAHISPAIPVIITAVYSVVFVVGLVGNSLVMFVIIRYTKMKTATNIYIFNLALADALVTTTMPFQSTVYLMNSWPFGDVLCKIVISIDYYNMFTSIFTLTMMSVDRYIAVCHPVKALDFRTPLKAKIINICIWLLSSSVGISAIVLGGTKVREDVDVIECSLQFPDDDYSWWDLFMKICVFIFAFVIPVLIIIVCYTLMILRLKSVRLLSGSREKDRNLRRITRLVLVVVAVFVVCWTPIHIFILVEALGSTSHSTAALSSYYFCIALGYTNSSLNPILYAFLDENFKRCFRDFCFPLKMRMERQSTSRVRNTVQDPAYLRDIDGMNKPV

This assay concerns the target Kappa-type opioid receptor (Homo sapiens) (UniProt P41145). Description: kappa opioid receptor blockers – cell-based, luminescence, uHTS (AID 1778). The note with it: KOR beta-arrestin recruitment, antagonist mode, active compounds read high; at 10 µM unless noted. On the technique in general: Arrestin recruitment assays detect the binding of arrestin to an activated receptor.
For the compound `CCNC(=O)NC(=O)C(C)OC(=O)CCS(=O)(=O)c1ccc(C)cc1` (stereo not drawn), the inhibition was -30.7%.

Consider `O=C(OCC(=O)c1ccc(Cl)s1)c1ccccn1`, for which the inhibition is 34%.

For the compound `Cc1cccc(NS(=O)(=O)c2ccccc2)n1`, the inhibition was 12.4%.

As for `N#Cc1ccc(C(=O)Nc2nnc(-c3cccs3)o2)cc1`, the inhibition is -5.8%.

Turning to `Cc1sc2c(c1C)C(=O)NC(c1cccc(O)c1)N2` (stereo not drawn), the inhibition was 9.3%.

For `Cc1ccc2nc(N3C(=O)CNC3=S)sc2c1`, the inhibition was 45.5%.

On to `O=C(NCc1ccccn1)C(=O)NN=C1CCCCCCCCCCC1`, for which the inhibition was -9.2% [at 20 µM].

For the compound `COc1ccc2nc(N3C(=O)CNC3=S)sc2c1`, the inhibition is 59.9%.

For the compound `Cc1cc(=S)nc(-c2ccccn2)[nH]1`, the inhibition is -17.8%.

`CC(=O)Oc1ccc(C23CC4CC(CC(C4)C2)C3)cc1C(=O)O`: the inhibition is -9%.

As to `Cc1ccc(N=Nc2cc(C)ccc2O)c(C)c1`, the inhibition is 19.5%.

For `CC1(C)Cc2c(c(-c3ccco3)nc3sc4c(NCC5CCCO5)ncnc4c23)CO1` (stereo not drawn), the inhibition was -42.4%.

As for `CC(=O)/C(=N\Nc1ccccc1Cl)Sc1cccc2cccnc12`, the inhibition was -17.2%.

On to `COc1ccccc1NC(=O)c1ccc(CSc2ncccn2)cc1`, for which the inhibition is 7.4%.

Regarding `Cc1cc(C)cc(Nc2nc3c(S(=O)(=O)c4ccccc4)nnn3c3ccccc23)c1`, the inhibition was -17.6%.

As for `Cc1cccc(Cc2cnc(N3C(=N)SC(c4ccccc4)C3=O)s2)c1` (stereo not drawn), the inhibition is -7.2%.

For the compound `CCOc1ccc(C(=O)/C=C/Nc2ccc(S(=O)(=O)N=C(N)N)cc2)cc1`, the inhibition is 1%.

With `COc1ccc(C(=O)/C=C/C(=O)N(Cc2ccccc2OC)C(C(=O)NC2CCCCC2)c2ccncc2)c(O)c1` (stereo not drawn), the inhibition is 12.2%.

On to `COCCN=c1scc(-c2cc(OC)c(OC)c(OC)c2)n1/N=C/c1c(C)[nH]c2ccccc12`, for which the inhibition is 26.6%.

`Cc1c(NCc2cc(Cl)cc(Cl)c2O)c(=O)n(-c2ccccc2)n1C`: the inhibition was 22.8%.

Consider `Cc1ccc(NC(=O)C2CCN(S(=O)(=O)c3ccc4c(c3)NC(=O)C(C)S4)CC2)c(C)c1` (stereo not drawn), for which the inhibition is 11.1%.

Regarding `COc1ccc(CCN2C(=O)C(Oc3ccccc3C)C2c2ccc3c(c2)OCO3)cc1` (stereo not drawn), the inhibition was -11%.

Regarding `C/C(=N\NC(=O)COc1ccccc1-c1ccccc1)c1ccccn1`, the inhibition was 99% (active).

Consider `Cc1ccc(C(=O)O)cc1-n1c(=O)n(Cc2ccccc2)c(=O)c2[nH]cnc21`, for which the inhibition is -9.2%.

`CCCn1c2ccccc2c2cnn(CC(=O)NCCN(C)C)c(=O)c21`: the inhibition is -19%.

For `COC(=O)c1c(NC(=O)/C=C/C(=O)O)sc(Cc2ccccc2)c1C`, the inhibition was 14.3%.

As for `Cc1cccc(Nc2nc(N)c([N+](=O)[O-])c(N3CC(C)CC(C)C3)n2)c1` (stereo not drawn), the inhibition was -15%.

Consider `CC(=O)O[C@@H]1[C@H]2[C@@H](C[C@@H](C)[C@@H]3C=CC(=O)[C@@]13C)OC(=O)[C@@H]2C`, for which the inhibition is 23.9%.

Consider `CN(C(=O)COC(=O)c1cc2c(s1)CCCCC2)C1CCS(=O)(=O)C1` (stereo not drawn), for which the inhibition was 31.3%.

Turning to `COc1ccc(NC(=O)CCCN2C(=O)C(c3ccccc3)Oc3cccnc32)cc1OC` (stereo not drawn), the inhibition is 7%.

For the compound `Cc1ccc(-c2nnc(SCC(N)=O)n2C)cc1`, the inhibition is -13.4% [at 20 µM].

As for `O=C1COc2ccc(C(=O)CSc3nnc(NCc4ccccc4)s3)cc2N1`, the inhibition is 21.4%.

Take `CCN1C(=O)c2ccccc2S(=O)(=O)c2ccc(C(=O)N3CCOCC3)cc21`: the inhibition was 16.4%.

With `Cc1nc(CSc2ccc(Cl)cc2)cs1`, the inhibition is 1.3%.

As to `O=C(CO/N=C1\CCCc2nonc21)Nc1ccc(Br)cc1`, the inhibition is 24.7%.

As to `O=C(CCN1C(=O)[C@@H]2Cc3ccccc3CN2C1=O)N[C@H](Cc1ccccc1)C(=O)O`, the inhibition was -10% [at 20 µM].

For `Cc1nc(Cl)c(C(=O)NCc2ccccc2)c(C)c1[N+](=O)[O-]`, the inhibition is 13.7%.

Consider `Cc1ccc(Sc2cc(NCCCO)c([N+](=O)[O-])c3nonc23)cc1`, for which the inhibition was 5.8%.

Turning to `Cc1ccc(-n2[nH]c(C)c(/C=N/c3cccc(C)n3)c2=O)cc1`, the inhibition is 21.8%.

As to `Cc1ccc(Nc2nc3c(c(=O)[nH]2)CCCC3)cc1`, the inhibition was -0.9%.

For `O=S(=O)(Nc1cccc2ccccc12)c1ccccc1`, the inhibition was -10.6%.

With `Fc1ccc(NC(=S)NC2CC3CCC(C2)N3Cc2ccco2)cc1` (stereo not drawn), the inhibition was 22.9% [at 20 µM].

In the case of `Cc1oc2c(c(=O)c1C)C(=O)CC(c1ccccc1)C2` (stereo not drawn), the inhibition was -21.1%.

As for `Cc1ccc(C)c(NC(=S)NC(NC(=O)OCc2ccccc2)C(Cl)(Cl)Cl)c1` (stereo not drawn), the inhibition was -2%.

For the compound `COc1ccc(NS(=O)(=O)c2cc(NC(=O)c3cccnc3Cl)ccc2N2CCCC2)cc1`, the inhibition is 37.4%.

In the case of `CC(NC(=O)CN1CCCC1)C12CC3CC(CC(C3)C1)C2` (stereo not drawn), the inhibition was -12%.

Consider `COc1cccc(Cn2c(=O)c3[nH]cnc3n(-c3ccccc3C)c2=O)c1`, for which the inhibition was 7.3%.

With `Nc1nc2sc3c(c2c(=O)s1)CCCC3`, the inhibition is -49.8%.

With `O=C(Oc1cccc2cccnc12)c1cccc([N+](=O)[O-])c1`, the inhibition is -16.3% [at 20 µM].

Consider `COc1ccc(CNC2CCCc3ccccc32)cc1OC` (stereo not drawn), for which the inhibition is -0.9%.

Consider `Cc1cnc(C)c(N2CCN(Cc3nc(-c4ccccc4)no3)CC2)n1`, for which the inhibition is -15.2%.

On to `CCO/C(=C/c1sc2ccc(OC)cc2[n+]1CCCS(=O)(=O)[O-])CC`, for which the inhibition was 2.7%.

`CCOc1ccc(NC(=O)c2ccc(NC(=S)NC3CCCCC3)cc2)cc1`: the inhibition is 5.4% [at 20 µM].

As for `CCCCN(CCCNC(=O)C1CCN(S(=O)(=O)CC)CC1)c1ccccc1`, the inhibition is 23.2%.

For `O=C(O)c1ccccc1S(=O)(=O)NCC(O)COc1ccc(Br)cc1` (stereo not drawn), the inhibition is 22.9%.

For the compound `Cc1cccc(CN2CCN(C(=S)Nc3ccccc3)CC2)c1`, the inhibition was -33.1% [at 20 µM].

Consider `O=[N+]([O-])c1c(Nc2ccc(O)cc2)cc(Cl)c2nonc12`, for which the inhibition was 104% (active).

On to `Clc1cc2cccnc2c2ccccc12`, for which the inhibition is 1.4%.

For the compound `Cc1cc(C(C)(C)C)oc1C(=O)N(CC(=O)NC1CCCC1)Cc1ccccc1Cl`, the inhibition is 0.8%.

With `CC(CCc1ccccc1)NC(=O)COC(=O)c1ccc(S(C)(=O)=O)c([N+](=O)[O-])c1` (stereo not drawn), the inhibition is 18.3%.

With `Oc1ccc(N=Nc2nc(-c3ccccc3)c(-c3ccccc3)[nH]2)cc1`, the inhibition was 32.4%.

For `Cc1ccc(-c2csc(N3C(=N)SCC3=O)n2)cc1`, the inhibition was 26.9%.

Take `O=C1CC(Cc2ccccc2)C(=O)N1CCCn1ccnc1` (stereo not drawn): the inhibition was -24.1%.

As for `CNc1ccc(OC(F)F)cc1C(=O)c1ccccc1`, the inhibition is 17.2%.

In the case of `CCOC(=O)C(C(C)C)C(N)Cc1ccc(F)cc1` (stereo not drawn), the inhibition was -13.5%.

Take `CCCN(CCC)CC(O)Cn1cc(/C=C/C(=O)c2ccccc2)c2ccccc21` (stereo not drawn): the inhibition was 19%.

With `O=C(Nc1cccc(C(F)(F)F)c1)Oc1ccc(Cl)c2cccnc12`, the inhibition was 65.4% (active).

For `Cc1ccc(NC(=S)NCCN2CCOCC2)cc1C`, the inhibition was 16.7%.

On to `CC(=O)Nc1ccc(S(=O)(=O)NC2(C(F)(F)F)C(=O)Nc3c2c(=O)[nH]c(=O)n3Cc2ccco2)cc1` (stereo not drawn), for which the inhibition was 16.3%.

For the compound `CCOC(=O)c1cc(-c2ccc(N3CCOCC3)cc2)nn1-c1ccc(F)cc1F`, the inhibition is 21.8%.

`CNC(=O)COC(=O)c1ccccc1C(=O)c1ccc(Cl)c([N+](=O)[O-])c1`: the inhibition was -7.4%.

Turning to `CC(=O)/C(=N\Nc1ccccc1)Sc1cccc2cccnc12`, the inhibition is 13.9%.

For the compound `CCOC(=O)Nc1sc2nc(C)cc(C)c2c1-n1cccc1`, the inhibition was -25.7%.

On to `COc1ccc(/C=C/c2ccc3c(Br)ccc(O)c3n2)cc1`, for which the inhibition is 0.3%.

Turning to `COc1cc(/C=C/c2ccc3cccc(O)c3n2)cc(Br)c1OC`, the inhibition was -20%.

With `Cc1ccc2cccc(NS(=O)(=O)c3ccccc3)c2n1`, the inhibition was 83.9% (active).

Take `CN(C)S(=O)(=O)c1cccc(NC(=O)c2cc(=O)[nH]c3ccccc23)c1`: the inhibition is -14.8% [at 20 µM].

As to `CN(C)CC(CCC(CN(C)C)C(=O)c1ccccc1)C(=O)c1ccccc1` (stereo not drawn), the inhibition is 83.9% (active).

On to `O=C(Sc1cccc2cccnc12)c1ccc(F)cc1`, for which the inhibition is 73.6% (active).

Regarding `CC(/C=N/n1c(-c2ccc(Cl)cc2)n[nH]c1=S)=C\c1ccco1`, the inhibition was -13.3%.

On to `CCN1CCN(CC(=O)N2N=C(c3cccs3)CC2c2ccc(F)cc2)C(=O)C1=O` (stereo not drawn), for which the inhibition was 0.6%.

In the case of `O=C(NCc1ccco1)c1cccc(C(F)(F)F)c1`, the inhibition was -35.4% [at 20 µM].

Regarding `CC(/C=N\N1CCN(c2ccc(Cl)cc2)CC1)=C\c1ccccc1`, the inhibition is 53.7%.

In the case of `O=C(c1ccc(CS(=O)(=O)c2ccc(Br)cc2)o1)N1CCN(c2ccc(F)cc2)CC1`, the inhibition is 3.6%.

On to `C[C@@H]1CCC[C@]2(O[C@H](CCO)C[C@H](O)[C@H]2O)O1`, for which the inhibition was 47.9%.

On to `CCC(C(=O)OC)n1cnc2c(nnn2-c2ccccc2)c1=O` (stereo not drawn), for which the inhibition was -16.1% [at 20 µM].

For the compound `O=C(Nc1ccc(C(F)(F)F)cc1)c1ccc2ncsc2c1`, the inhibition was -15.9%.

As to `C(=N\Nc1nc(-c2cccnc2)nc2ccccc12)/c1ccccc1`, the inhibition is -5.2%.

On to `C/C(=N\NC(=O)c1nnn(-c2nonc2N)c1-c1ccc2c(c1)OCO2)c1cccs1`, for which the inhibition was -7.9%.

On to `COc1cc(/C=C2\SC(=S)N(NC(=O)c3ccncc3)C2=O)ccc1O`, for which the inhibition was 49.4%.

On to `Cc1nc2c(-c3ccccc3)c(C)[nH]n2c(=O)c1Cc1ccccc1`, for which the inhibition is -10.5% [at 20 µM].

Consider `Cc1ccc(SCC(=O)N2CCc3ccccc32)cc1`, for which the inhibition is -4.7%.

For the compound `CCOC(=O)C1CCN(S(=O)(=O)c2cc(C(=O)N3CCCCC3)ccc2OC)CC1`, the inhibition was 2.3%.
